Laboratory results: the supplement of paper PMC11732987, “Enantioselective OTUD7B fragment discovery through chemoproteomics screening and high-throughput optimisation” (Communications Chemistry, 2025)

Key:
Assay in all cases: log2 ratio of Biotin-Ahx-Ub-VS probe labelling (fragment/DMSO); higher = less target engagement (more negative = stronger competition), active = hit call of the paper (q ≤ 0.05, log2 ratio ≤ -1)
Settings in all cases: compound concentration: 200 uM; treatment time: 3 h
[1] = molecular target: T1, OTUD6B (UniProt Q8N6M0)
T1 sequence (whole entry): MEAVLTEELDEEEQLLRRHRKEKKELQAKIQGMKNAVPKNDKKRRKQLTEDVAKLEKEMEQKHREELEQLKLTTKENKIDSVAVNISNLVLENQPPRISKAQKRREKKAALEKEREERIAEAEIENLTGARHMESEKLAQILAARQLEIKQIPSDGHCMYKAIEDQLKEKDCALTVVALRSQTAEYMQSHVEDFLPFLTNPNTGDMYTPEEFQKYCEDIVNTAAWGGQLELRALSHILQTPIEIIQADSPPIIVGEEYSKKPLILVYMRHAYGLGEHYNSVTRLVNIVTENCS
In short: (§1)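 The table lists average log2 ratios of fragment over vehicle, from an unpaired t-test on global-median-normalised Spectronaut label-free quantities. Proteins with ≥2 unique peptides were used. Samples were HEK293T lysate (495 µg) treated in triplicate with fragment at 200 µM or vehicle for 3 h, then with Biotin-Ahx-Ub-VS (0.5 µM final) for 1 h, with labelled DUBs NeutrAvidin-enriched and run by diaPASEF LC-MS/MS.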

[2] = molecular target: T2, OTUD7B (UniProt Q6GQQ9)
T2 sequence (whole entry): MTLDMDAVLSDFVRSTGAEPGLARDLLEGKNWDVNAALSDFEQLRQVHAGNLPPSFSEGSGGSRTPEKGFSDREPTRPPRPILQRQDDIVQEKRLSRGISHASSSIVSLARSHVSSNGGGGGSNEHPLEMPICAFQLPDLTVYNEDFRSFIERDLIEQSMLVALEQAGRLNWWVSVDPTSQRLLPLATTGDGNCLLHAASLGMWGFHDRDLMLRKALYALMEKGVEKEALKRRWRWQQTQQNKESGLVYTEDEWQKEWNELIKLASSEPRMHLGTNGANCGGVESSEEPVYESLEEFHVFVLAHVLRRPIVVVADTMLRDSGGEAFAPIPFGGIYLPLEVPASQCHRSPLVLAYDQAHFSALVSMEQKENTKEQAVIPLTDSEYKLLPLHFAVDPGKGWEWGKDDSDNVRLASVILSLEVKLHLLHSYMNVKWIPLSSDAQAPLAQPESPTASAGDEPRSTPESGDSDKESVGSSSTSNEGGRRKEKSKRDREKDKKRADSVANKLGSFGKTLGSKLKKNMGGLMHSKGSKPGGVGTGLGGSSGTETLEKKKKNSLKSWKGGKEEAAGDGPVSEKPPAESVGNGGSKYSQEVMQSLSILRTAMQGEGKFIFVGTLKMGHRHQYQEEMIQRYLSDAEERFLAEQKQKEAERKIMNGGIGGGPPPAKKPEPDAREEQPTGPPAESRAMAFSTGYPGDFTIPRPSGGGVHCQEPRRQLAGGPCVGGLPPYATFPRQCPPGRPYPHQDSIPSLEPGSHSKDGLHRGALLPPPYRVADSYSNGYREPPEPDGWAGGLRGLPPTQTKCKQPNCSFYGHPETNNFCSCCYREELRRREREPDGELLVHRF
In short: as §1

[3] = molecular target: PRPF8 (UniProt Q6P2Q9)
In short: as §1

[4] = molecular target: T3, PSMD7 (UniProt P51665)
T3 sequence (whole entry): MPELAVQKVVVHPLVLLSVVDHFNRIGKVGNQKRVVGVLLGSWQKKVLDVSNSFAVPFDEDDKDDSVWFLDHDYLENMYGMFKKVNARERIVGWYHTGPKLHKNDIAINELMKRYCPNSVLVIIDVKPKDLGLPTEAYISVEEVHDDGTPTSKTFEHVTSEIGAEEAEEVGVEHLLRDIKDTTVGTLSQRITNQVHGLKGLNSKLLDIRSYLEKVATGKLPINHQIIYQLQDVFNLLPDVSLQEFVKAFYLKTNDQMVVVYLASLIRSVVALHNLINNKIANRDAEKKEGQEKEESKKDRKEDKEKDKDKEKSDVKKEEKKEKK
In short: as §1

[5] = molecular target: UCHL1 (UniProt P09936)
UCHL1, sequence (P09936 whole entry, looked up): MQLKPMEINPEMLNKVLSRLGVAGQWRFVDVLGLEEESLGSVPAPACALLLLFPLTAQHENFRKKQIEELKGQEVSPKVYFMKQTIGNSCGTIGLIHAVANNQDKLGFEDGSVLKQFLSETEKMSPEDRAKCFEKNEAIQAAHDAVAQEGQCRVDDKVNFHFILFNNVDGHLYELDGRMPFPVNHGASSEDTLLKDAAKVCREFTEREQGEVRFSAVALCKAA
In short: as §1

[6] = molecular target: T4, UCHL3 (UniProt P15374)
T4 sequence (whole entry): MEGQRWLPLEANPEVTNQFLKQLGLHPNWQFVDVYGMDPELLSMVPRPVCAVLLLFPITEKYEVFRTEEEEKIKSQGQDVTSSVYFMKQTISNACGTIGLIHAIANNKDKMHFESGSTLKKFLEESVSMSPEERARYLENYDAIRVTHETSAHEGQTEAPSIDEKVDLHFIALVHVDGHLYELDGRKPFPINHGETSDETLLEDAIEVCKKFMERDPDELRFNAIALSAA
In short: as §1

[7] = molecular target: T5, UCHL5 (UniProt Q9Y5K5)
T5 sequence (whole entry): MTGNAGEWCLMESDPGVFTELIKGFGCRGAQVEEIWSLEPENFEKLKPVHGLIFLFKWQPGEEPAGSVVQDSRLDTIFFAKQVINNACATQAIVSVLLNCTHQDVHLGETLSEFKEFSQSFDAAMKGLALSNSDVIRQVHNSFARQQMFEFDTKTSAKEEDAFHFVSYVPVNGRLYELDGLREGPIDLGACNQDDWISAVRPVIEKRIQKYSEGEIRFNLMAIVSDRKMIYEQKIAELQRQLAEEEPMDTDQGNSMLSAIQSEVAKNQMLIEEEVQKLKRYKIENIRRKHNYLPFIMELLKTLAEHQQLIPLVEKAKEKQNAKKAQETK
In short: as §1

[8] = molecular target: USP10 (UniProt Q14694)
USP10, sequence (Q14694 whole entry): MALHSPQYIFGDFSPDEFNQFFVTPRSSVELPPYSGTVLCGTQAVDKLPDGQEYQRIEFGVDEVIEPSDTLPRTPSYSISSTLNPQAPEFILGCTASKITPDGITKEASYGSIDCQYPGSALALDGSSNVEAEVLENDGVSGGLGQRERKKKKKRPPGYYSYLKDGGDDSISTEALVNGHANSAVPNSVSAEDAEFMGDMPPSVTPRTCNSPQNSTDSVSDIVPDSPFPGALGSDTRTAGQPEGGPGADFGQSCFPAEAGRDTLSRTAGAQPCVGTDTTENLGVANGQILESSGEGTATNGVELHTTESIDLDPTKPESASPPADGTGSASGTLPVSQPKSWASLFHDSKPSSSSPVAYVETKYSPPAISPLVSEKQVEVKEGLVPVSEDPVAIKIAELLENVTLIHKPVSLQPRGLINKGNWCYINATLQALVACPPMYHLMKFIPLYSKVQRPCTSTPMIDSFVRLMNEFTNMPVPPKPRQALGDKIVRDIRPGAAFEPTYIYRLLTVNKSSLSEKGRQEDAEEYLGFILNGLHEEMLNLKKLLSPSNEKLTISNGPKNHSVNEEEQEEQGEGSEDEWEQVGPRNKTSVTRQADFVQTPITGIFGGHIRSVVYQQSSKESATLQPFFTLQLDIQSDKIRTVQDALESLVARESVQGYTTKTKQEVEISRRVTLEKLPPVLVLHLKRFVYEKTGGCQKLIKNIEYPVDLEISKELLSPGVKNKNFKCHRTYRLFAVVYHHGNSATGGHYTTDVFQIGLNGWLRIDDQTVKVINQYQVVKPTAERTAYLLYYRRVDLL
In short: as §1

[9] = molecular target: T6, USP15 (UniProt Q9Y4E8)
T6 sequence (whole entry): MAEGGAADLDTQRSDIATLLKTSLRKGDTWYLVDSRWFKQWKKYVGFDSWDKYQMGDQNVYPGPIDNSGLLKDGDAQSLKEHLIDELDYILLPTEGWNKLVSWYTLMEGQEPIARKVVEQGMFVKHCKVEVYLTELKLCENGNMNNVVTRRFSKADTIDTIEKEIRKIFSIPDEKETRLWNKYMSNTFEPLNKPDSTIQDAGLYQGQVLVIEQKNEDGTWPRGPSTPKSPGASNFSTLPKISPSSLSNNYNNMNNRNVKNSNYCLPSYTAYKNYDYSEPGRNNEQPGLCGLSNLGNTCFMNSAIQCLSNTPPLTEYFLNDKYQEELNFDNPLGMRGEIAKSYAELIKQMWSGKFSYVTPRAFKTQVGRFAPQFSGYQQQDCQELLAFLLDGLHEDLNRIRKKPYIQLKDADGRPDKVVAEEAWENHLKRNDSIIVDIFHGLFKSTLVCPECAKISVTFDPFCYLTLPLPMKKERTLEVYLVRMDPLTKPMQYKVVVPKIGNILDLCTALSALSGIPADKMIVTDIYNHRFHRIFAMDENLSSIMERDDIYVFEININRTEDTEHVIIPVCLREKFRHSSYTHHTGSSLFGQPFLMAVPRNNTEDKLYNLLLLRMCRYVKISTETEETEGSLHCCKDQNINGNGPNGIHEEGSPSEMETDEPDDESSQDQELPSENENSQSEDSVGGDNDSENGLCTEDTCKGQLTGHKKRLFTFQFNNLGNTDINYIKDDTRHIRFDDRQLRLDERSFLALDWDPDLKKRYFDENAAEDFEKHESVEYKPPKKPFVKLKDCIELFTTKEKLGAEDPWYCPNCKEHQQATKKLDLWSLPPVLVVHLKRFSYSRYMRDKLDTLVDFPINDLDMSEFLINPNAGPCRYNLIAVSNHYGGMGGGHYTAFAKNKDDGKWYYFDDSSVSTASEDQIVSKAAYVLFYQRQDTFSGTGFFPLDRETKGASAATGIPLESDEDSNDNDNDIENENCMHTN
In short: as §1

[10] = molecular target: USP16 (UniProt Q9Y5T5)
USP16, sequence (Q9Y5T5 whole entry, looked up): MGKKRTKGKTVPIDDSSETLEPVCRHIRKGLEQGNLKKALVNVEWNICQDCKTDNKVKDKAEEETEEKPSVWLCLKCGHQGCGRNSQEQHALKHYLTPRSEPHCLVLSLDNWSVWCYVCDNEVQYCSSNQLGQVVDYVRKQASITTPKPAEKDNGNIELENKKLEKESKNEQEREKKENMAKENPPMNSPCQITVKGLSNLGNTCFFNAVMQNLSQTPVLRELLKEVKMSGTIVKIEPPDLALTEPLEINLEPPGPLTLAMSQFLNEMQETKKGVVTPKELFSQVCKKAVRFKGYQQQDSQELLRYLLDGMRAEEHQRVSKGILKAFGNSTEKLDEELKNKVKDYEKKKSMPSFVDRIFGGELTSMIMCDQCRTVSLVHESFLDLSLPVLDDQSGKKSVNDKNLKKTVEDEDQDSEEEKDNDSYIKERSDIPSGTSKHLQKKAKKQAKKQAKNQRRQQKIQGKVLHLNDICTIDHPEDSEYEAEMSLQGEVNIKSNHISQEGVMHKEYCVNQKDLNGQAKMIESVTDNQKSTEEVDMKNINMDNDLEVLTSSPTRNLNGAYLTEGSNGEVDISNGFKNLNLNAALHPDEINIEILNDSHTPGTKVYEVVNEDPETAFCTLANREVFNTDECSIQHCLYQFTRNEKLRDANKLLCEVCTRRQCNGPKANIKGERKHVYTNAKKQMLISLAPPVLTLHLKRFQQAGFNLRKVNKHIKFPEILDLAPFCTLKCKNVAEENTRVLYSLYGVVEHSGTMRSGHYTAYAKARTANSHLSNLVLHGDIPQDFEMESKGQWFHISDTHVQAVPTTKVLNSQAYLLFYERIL
In short: as §1

Measured: log2 ratio of Biotin-Ahx-Ub-VS probe labelling

CN(C)S(=O)(=O)c1ccccc1CNC(=O)CCl
active: [5] -1.18
inactive: [1] -0.265 | [2] -0.0445 | [3] -0.0375 | [4] -0.18 | [6] 0.0942 | [7] -0.199 | [8] -0.156 | [9] -0.0655 | [10] 0.14
